We go through 4 compounds from the supplement of paper PMC9262897, “Low-cost anti-mycobacterial drug discovery using engineered E. coli” (Nature Communications, 2022).

Each structure is given as a SMILES string. ± gives the standard deviation of the averaged measurements.

What all share (experiment): growth (OD600 after 10 h); higher = more growth (less inhibition)
The test system of assay [1] is E. coli TESEC Alr+ wild-type control. The conditions noted are these: compound 0.1 mM; raw OD600 reference: median of DMSO wells 0.241, cell-free background 0.041. As to the method: (§1)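 TESEC Mtb Alr E. coli, or the Alr+ wild-type control, in 384-well plates with Prestwick library compounds at 0.1 mM and 1% DMSO, across arabinose induction levels of 1E3 to 1E7 nM. Growth is read as OD600 after 10 h at 37 °C in triplicate biological replicates.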

The test system of assay [2] is E. coli TESEC Mtb Alr. The conditions noted are these: compound 0.1 mM. As to the method:
as §1

The next assay deals with E. coli TESEC Mtb Asd. Particulars: compound 0.1 mM. The procedure:
(§2)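 TESEC E. coli strains in which the native enzyme is deleted and replaced by arabinose-inducible Mtb Asd, DapB, CysH or TrpD, each grown in its selective medium. Strains were screened against the Prestwick library at 0.1 mM and 1% DMSO in 384-well format at low and high arabinose induction. Growth is read as OD600 after 10 h in triplicate.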

For a further assay, the system named is E. coli TESEC Mtb DapB. Particulars: compound 0.1 mM. The procedure:
as §2

The test system of assay [3] is E. coli TESEC Alr+ wild-type control. Particulars: compound 0.1 mM; raw OD600 reference: median of DMSO wells 0.49, cell-free background 0.052. As to the method: (§3)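 TESEC Mtb Alr E. coli (ΔaraC ΔtolC ΔentC Δalr ΔdadX, arabinose-inducible Mtb Alr) or the Alr+ wild-type control strain, grown in defined M9-fructose medium without D-alanine in 96-well plates with Prestwick library compounds at 0.1 mM and 1% DMSO. Low Alr induction is 0.1 µM arabinose and high induction is 10 mM arabinose.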

The subject of assay [4] is E. coli TESEC Mtb Alr. The conditions noted are these: compound 0.1 mM. The procedure: as §3
The source holds these as a separate data set.

[5] abbreviates: arabinose 1000 nM, raw OD600 reference: median of DMSO wells 0.294, cell-free background 0.041.
Setting [6] is: arabinose 10000 nM, raw OD600 reference: median of DMSO wells 0.264, cell-free background 0.041.
Setting [7] is: arabinose 100000 nM, raw OD600 reference: median of DMSO wells 0.201, cell-free background 0.041.
Setting [8] is: arabinose 1000000 nM, raw OD600 reference: median of DMSO wells 0.193, cell-free background 0.041.
Setting [9] is: arabinose 10000000 nM, raw OD600 reference: median of DMSO wells 0.146, cell-free background 0.041.
The mark [10] stands for this setting: arabinose induction (level): High, raw OD600 reference: median of DMSO wells 0.331, cell-free background 0.041.
The mark [11] stands for this setting: arabinose induction (level): Low, raw OD600 reference: median of DMSO wells 0.417, cell-free background 0.041.
The mark [12] stands for this setting: arabinose induction (level): High, raw OD600 reference: median of DMSO wells […], cell-free background 0.041.
[13] abbreviates: arabinose induction (level): Low, raw OD600 reference: median of DMSO wells 0.227, cell-free background 0.041.
Where [14] appears, read: arabinose 100 nM, raw OD600 reference: median of DMSO wells 0.413, cell-free background 0.052.
The mark [15] stands for this setting: arabinose 10000000 nM, raw OD600 reference: median of DMSO wells […], cell-free background 0.052.

On to `CC1CNc2c(cccc2S(=O)(=O)N[C@@H](CCCNC(=N)N)C(=O)N2CC[C@@H](C)C[C@@H]2C(=O)O)C1` (some centres not stated) [Argatroban], for which the growth in assay [1] was 0.211 ± 0.0062; in the assay on E. coli TESEC Mtb Alr [2] (setting [5]), 0.288 ± 0.0078; in the assay on E. coli TESEC Mtb Alr [2] (setting [6]) it was 0.257 ± 0.0085; with E. coli TESEC Mtb Alr [2] (setting [7]), 0.222 ± 0.014; in the assay with E. coli TESEC Mtb Alr [2] (setting [8]) it was 0.182 ± 0.012; in the assay with E. coli TESEC Mtb Alr [2] (setting [9]), 0.144 ± 0.0053. Also, the growth in the assay with E. coli TESEC Mtb Asd (setting [10]) stood at 0.348 ± 0.096; with E. coli TESEC Mtb Asd (setting [11]), 0.395 ± 0.048; in the assay with E. coli TESEC Mtb DapB (setting [12]) it was 0.181 ± 0.0099; with E. coli TESEC Mtb DapB (setting [13]) it was 0.197 ± 0.016; in assay [3] it was 0.429 ± 0.019; with E. coli TESEC Mtb Alr [4] (setting [14]), 0.404 ± 0.011. This compound also had a growth in the assay on E. coli TESEC Mtb Alr [4] (setting [15]) of 0.369 ± 0.016.

Turning to `O=C1c2ccccc2C(=O)C1c1ccccc1` [Phenindione], the growth in assay [1] amounted to 0.243 ± 0.0053; in the assay with E. coli TESEC Mtb Alr [2] (setting [5]), 0.298 ± 0.0061; in the assay with E. coli TESEC Mtb Alr [2] (setting [6]), 0.268 ± 0.011; in the assay on E. coli TESEC Mtb Alr [2] (setting [7]) it was 0.197 ± 0.03; with E. coli TESEC Mtb Alr [2] (setting [8]) it was 0.166 ± 0.0028; with E. coli TESEC Mtb Alr [2] (setting [9]) it was 0.147 ± 0.004. The growth was 0.226 ± 0.037 in the assay on E. coli TESEC Mtb Asd (setting [10]); 0.321 ± 0.023 with E. coli TESEC Mtb Asd (setting [11]); 0.194 ± 0.0095 in the assay with E. coli TESEC Mtb DapB (setting [12]); 0.227 ± 0.017 in the assay on E. coli TESEC Mtb DapB (setting [13]); 0.488 ± 0.05 in assay [3]; 0.408 ± 0.0092 in the assay with E. coli TESEC Mtb Alr [4] (setting [14]). This compound also gave a growth with E. coli TESEC Mtb Alr [4] (setting [15]) of 0.302 ± 0.025.

As for `CC(C)(Oc1ccc(CCNC(=O)c2ccc(Cl)cc2)cc1)C(=O)O` [Bezafibrate], the growth in assay [1] came to 0.249 ± 0.0031; in the assay on E. coli TESEC Mtb Alr [2] (setting [5]), 0.296 ± 0.0036; with E. coli TESEC Mtb Alr [2] (setting [6]), 0.237 ± 0.0024; in the assay on E. coli TESEC Mtb Alr [2] (setting [7]), 0.208 ± 0.028; in the assay with E. coli TESEC Mtb Alr [2] (setting [8]), 0.163 ± 0.0041; in the assay on E. coli TESEC Mtb Alr [2] (setting [9]) it was 0.138 ± 0.0072. The growth in the assay on E. coli TESEC Mtb Asd (setting [10]) was 0.237 ± 0.074; in the assay on E. coli TESEC Mtb Asd (setting [11]), 0.298 ± 0.021; in the assay on E. coli TESEC Mtb DapB (setting [12]), 0.184 ± 0.012; with E. coli TESEC Mtb DapB (setting [13]), 0.216 ± 0.013; in assay [3] it was 0.483 ± 0.015; with E. coli TESEC Mtb Alr [4] (setting [14]) it was 0.43 ± 0.0059. The same compound displayed a growth with E. coli TESEC Mtb Alr [4] (setting [15]) of 0.322 ± 0.019.

Take `C#C[C@]1(O)CC[C@H]2[C@@H]3CCc4cc(O)ccc4[C@H]3CC[C@@]21C` [Ethinylestradiol]: the growth in assay [1] was 0.0556 ± 0.00079; in the assay with E. coli TESEC Mtb Alr [2] (setting [5]), 0.0489 ± 0.0023; in the assay with E. coli TESEC Mtb Alr [2] (setting [6]), 0.0421 ± 0.00055; in the assay with E. coli TESEC Mtb Alr [2] (setting [7]) it was 0.0506 ± 0.0016; with E. coli TESEC Mtb Alr [2] (setting [8]), 0.0444 ± 0.00061; in the assay on E. coli TESEC Mtb Alr [2] (setting [9]), 0.05593 ± 0.00015. For the same compound, the growth was determined as 0.112 ± 0.017 with E. coli TESEC Mtb Asd (setting [10]); 0.0911 ± 0.062 with E. coli TESEC Mtb Asd (setting [11]); 0.0856 ± 0.007 with E. coli TESEC Mtb DapB (setting [12]); 0.0703 ± 0.0015 with E. coli TESEC Mtb DapB (setting [13]); 0.0818 ± 0.0029 in assay [3]; 0.303 ± 0.024 with E. coli TESEC Mtb Alr [4] (setting [14]). This compound registered a growth in the assay with E. coli TESEC Mtb Alr [4] (setting [15]) of 0.0705 ± 0.016.
